From PubChem BioAssay come the findings set out here.

Molecules are shown by their SMILES. A number with no mark means an inactive call. For part of these data: Results with a measured potency or affinity are listed apart. Activity calls are given as the source filed them. Unless noted, the rule behind the calls is not given here.

Assay [1] can be described thus: antimalarial activity against Dd2 strain (AID 2302;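 active = growth inhibition above 50% at the single 2 µM test dose, taken to imply half-maximal potency below 2 µM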;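 note: 0% = DMSO untreated growth and 100% = chloroquine plus artemisinin killed control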). The following applies: P. falciparum Dd2 in RBCs, LDH growth readout, 72 h; at 2 µM; hits give high values.
Assay [2] can be described thus: human hepatoma cell viability loss – ATP luminescence, cytotoxicity control for P. falciparum antimalarial project, primary screen (AID 2303;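 active = inhibition above 50%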;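 note: 0% = DMSO wells and 100% = digitonin-killed cells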). To be noted: HepG2 viability, 24-48 h, at 10 µM, hits give high values.
Assay [3] deals with L-lactate dehydrogenase (Plasmodium falciparum (isolate CDC / Honduras)) (UniProt Q27743). Nature of the assay: PfLDH activity inhibition – cell lysate, 3D7 strain, counter-screen for P. falciparum growth inhibition project (AID 2304).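 Note: 0% = vehicle and 100% = reference inhibitor.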 To be noted: P. falciparum 3D7 crude extract, LDH APAD/NBT absorbance; at 2 µM; hits give high values.
L-lactate dehydrogenase (Plasmodium falciparum (isolate CDC / Honduras)), sequence (Q27743 whole entry, looked up): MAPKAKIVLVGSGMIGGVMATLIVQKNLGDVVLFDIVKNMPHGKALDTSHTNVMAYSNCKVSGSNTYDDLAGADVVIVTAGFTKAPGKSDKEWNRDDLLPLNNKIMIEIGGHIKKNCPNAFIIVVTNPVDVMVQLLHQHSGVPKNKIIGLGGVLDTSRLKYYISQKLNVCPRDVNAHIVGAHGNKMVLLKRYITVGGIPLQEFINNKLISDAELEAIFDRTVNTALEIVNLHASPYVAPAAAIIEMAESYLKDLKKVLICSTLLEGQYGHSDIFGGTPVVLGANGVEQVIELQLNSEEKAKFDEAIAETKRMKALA
A short description of assay [4]: inhibition of 3D7 malaria parasite growth – strain 3D7 (AID 2306).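 Note: 0% = DMSO wells and 100% = chloroquine plus artemisinin control wells.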 The following applies: P. falciparum 3D7 erythrocytic growth, LDH absorbance, 72 h; at 2 µM; hits give high values.
Assay [5] has as its target Calcium-dependent protein kinase 1 (Plasmodium falciparum (isolate 3D7)) (UniProt P62344). Put plainly: PfCDPK1 kinase inhibitors, biochemical, TCAMS library (AID 1159585; cut-off not given, nearly all actives have IC50 up to about 0.98 µM;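 note: inhibitors leave more ATP so luminescence rises with inhibition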). The following applies: recombinant PfCDPK1, Kinase-Glo ATP depletion luminescence. (In general: Kinase-Glo measures the ATP left after a reaction by luminescence.)
The target in assay [6] is Plasmodium falciparum protein kinase 6 (PK6, PF3D7_1337100) (UniProt Q8IDW1). Put plainly: PfPK6 kinase inhibitors, biochemical, TCAMS library (AID 1159586). To be noted: recombinant PfPK6, Kinase-Glo ATP depletion luminescence.
Plasmodium falciparum protein kinase 6 (PK6, PF3D7_1337100), sequence (Q8IDW1 1-305): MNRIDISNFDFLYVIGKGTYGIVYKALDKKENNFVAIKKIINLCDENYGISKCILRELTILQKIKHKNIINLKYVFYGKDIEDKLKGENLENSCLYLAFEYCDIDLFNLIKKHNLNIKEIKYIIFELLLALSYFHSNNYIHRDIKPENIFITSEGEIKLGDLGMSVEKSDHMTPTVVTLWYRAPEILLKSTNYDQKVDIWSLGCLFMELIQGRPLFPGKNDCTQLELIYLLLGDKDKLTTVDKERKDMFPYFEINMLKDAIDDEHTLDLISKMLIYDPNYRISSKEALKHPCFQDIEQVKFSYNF
In assay [7] the target is Protein kinase 7 (PK7), Plasmodium falciparum 3D7 (PF3D7_0213400) (UniProt Q7YTF7). Nature of the assay: inhibition of Plasmodium PK7 catalytic activity – biochemical, TCAMS antimalarial set, Kinase-Glo luminescence (AID 1159587). The following applies: recombinant PfPK7, Kinase-Glo ATP depletion luminescence.
Protein kinase 7 (PK7), Plasmodium falciparum 3D7 (PF3D7_0213400), sequence (Q7YTF7 1-343): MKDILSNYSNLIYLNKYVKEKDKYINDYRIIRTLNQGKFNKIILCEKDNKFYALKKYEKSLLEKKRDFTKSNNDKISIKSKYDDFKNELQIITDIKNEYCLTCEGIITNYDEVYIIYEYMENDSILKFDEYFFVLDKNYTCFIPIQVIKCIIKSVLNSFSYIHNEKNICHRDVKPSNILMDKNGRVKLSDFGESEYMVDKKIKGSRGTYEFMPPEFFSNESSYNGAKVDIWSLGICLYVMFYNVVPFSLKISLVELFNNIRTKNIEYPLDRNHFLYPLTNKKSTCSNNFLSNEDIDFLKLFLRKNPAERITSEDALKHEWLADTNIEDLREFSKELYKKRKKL
Assay [8] has as its target Calcium-dependent protein kinase 4 (Plasmodium falciparum (isolate 3D7)) (UniProt Q8IBS5). Nature of the assay: PfCDPK4 kinase inhibitors, biochemical, TCAMS library (AID 1159588; cut-off not given, nearly all actives have IC50 up to about 0.91 µM). The following applies: recombinant PfCDPK4, Kinase-Glo ATP depletion luminescence.

Calcium-dependent protein kinase 4 (Plasmodium falciparum (isolate 3D7)), sequence (Q8IBS5 whole entry, looked up): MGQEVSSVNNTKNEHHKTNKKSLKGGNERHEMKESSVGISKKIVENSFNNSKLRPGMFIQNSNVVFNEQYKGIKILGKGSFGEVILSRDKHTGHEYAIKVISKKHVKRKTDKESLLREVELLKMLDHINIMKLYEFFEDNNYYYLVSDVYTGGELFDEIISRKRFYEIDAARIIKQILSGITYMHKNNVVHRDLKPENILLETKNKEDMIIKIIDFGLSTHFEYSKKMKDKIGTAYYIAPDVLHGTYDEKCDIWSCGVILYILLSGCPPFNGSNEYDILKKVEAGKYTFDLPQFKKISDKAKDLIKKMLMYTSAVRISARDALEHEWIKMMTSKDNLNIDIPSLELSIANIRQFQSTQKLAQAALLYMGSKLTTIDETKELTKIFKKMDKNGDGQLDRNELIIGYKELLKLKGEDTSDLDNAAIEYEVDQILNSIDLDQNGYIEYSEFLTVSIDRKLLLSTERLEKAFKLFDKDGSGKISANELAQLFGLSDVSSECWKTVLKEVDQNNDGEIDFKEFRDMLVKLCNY
Calcium-dependent protein kinase 1 (Plasmodium falciparum (isolate 3D7)), sequence (P62344 whole entry, looked up): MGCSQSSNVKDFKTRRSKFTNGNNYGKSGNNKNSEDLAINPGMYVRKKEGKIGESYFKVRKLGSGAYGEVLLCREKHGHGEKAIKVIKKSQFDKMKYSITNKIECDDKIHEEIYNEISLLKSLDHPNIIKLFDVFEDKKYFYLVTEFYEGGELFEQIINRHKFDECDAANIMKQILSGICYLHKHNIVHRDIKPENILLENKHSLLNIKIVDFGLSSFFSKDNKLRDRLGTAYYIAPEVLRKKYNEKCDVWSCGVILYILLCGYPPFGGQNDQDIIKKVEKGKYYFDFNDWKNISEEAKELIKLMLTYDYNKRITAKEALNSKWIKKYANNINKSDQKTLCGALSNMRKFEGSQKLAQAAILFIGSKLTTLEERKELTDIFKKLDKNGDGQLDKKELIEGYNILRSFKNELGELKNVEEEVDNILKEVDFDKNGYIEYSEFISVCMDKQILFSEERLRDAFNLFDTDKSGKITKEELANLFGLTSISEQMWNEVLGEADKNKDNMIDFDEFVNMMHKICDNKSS

The inhibition is the change of the read-out against control, counted positive when it falls. As to `CCNc1cc(C(=O)N[C@@H](Cc2ccccc2)[C@H](O)CNC(CC)c2cccc(Cl)c2)cc(N2CCCCS2(=O)=O)c1` (some centres undefined), the values for the growth inhibition in assay [1] and in assay [4] were 98% (active) and 100% (active), respectively. Also, the inhibition in assay [2] is 12%; in assay [3], -2%. Further, the outcome in assay [5], in assay [6], in assay [7] and in assay [8] was inactive.
For `CCOc1cc(Cc2cnc(N)nc2N)cc(OCC)c1OCC`, the growth inhibition was 0% in assay [1] and 97% (active) in assay [4]. Also, the results for the inhibition in assay [2] and in assay [3] were -1% and 5%, respectively. The outcome in assay [5], in assay [6], in assay [7] and in assay [8] was inactive.
As to `CS(=O)(=O)CCNC(=O)c1ccc(-c2cc3c(Nc4ccc5c(cnn5Cc5ccccc5)c4)ncnc3cn2)o1`, the growth inhibition in assay [1] was 46%; in assay [4] it was 97% (active). Moreover, the results for the inhibition in assay [2] and in assay [3] were 6% and -1%, respectively. Further, the outcome in assay [5], in assay [6], in assay [7] and in assay [8] was inactive.
